Assay outcomes from PubChem.
HCMV antiviral: blocks human cytomegalovirus replication. AID 1259415. 410,000 tested, 4.5% active. activity change, negative = inhibition, % at 57.5 µM. HFF cells, HCMV-luciferase reporter, 72 h; active compounds read low; in the data active = activity change below about -60%; inconclusive = no clear call, values can overlap the other calls; inactive = above about -39%
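Human foreskin fibroblasts infected with luciferase-reporter HCMV at MOI 1 PFU/cell, compounds at two doses. Luciferase measured 72 h post infection; normalized to buffer-only basal and Salinomycin (10uM) controls.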
Vaccinia Venus: vaccinia inhibition (Venus reporter); Potency, µM (doses to about 36.5 µM), inactives show at the top dose activity change, negative = inhibition, actives largely listed as inhibitors; AID 720580; 330,000 tested, 0.46% active; Vaccinia virus Venus reporter expression, fluorescence; calls by dose curve; tested in A549 cells; also: potency is read from the fitted curve at half-maximal effect; nearly all actives have a fitted effect of over 30% in size
VACV mCherry inh: inhibitors of vaccinia virus infection (mCherry reporter signal) | Vaccinia virus mCherry reporter infection, fluorescence | Potency, µM (top dose mostly 36.5 µM), inactives show top-dose activity change, negative = inhibition, hits mostly inhibitors | 310,000 tested, 0.63% active | AID 720579; calls by dose curve; tested in A549 cells; also: potency is read from the fitted curve at half-maximal effect; nearly all actives have a fitted effect of over 35% in size
MARV entry inh: inhibitors of Marburg virus binding or cell entry. Marburg virus pseudotyped entry inhibition, cell reporter. Potency, µM (series often up to 37.8 µM), for the others: top-dose activity change, negative = inhibition, actives largely listed as inhibitors. 300,000 tested, 1.8% active; calls by dose curve; tested in HEK293 cells; also: potency is read from the fitted curve at half-maximal effect
LASV entry inh: Lassa virus entry inhibition | Lassa virus pseudotype entry inhibition, cell reporter | Potency, µM (top dose mostly 37.9 µM), without a hit: at the highest dose activity change, negative = inhibition, most hits filed as inhibitors | 300,000 tested, 1.2% active; calls by dose curve; tested in HEK293 cells; also: potency is read from the fitted curve at half-maximal effect; nearly all actives have a fitted effect of over 50% in size
FMDV inh: foot and mouth disease virus antiviral activity; FMDV antiviral cell-based qHTS; Potency, µM (top dose mostly 57.9 µM), for the others: at the top dose activity change, negative = inhibition, most hits filed as inhibitors; 410,000 tested, 1.2% active; AID 1159524; calls by dose curve; tested in HEK293T cells; also: read-out not given here; potency is read from the fitted curve at half-maximal effect; nearly all actives have a fitted effect of over 45% in size
* marks the source's active call; other numbers are inactive results; [ ] = dose if it differs, or a comment. An excerpt weighted towards active compounds, which were near 6.5% of everything screened. % is scaled to controls: 0 for no effect and ±100 for the full control effect.

`Cc1cc(O)c(C(C)C)cc1N=Nc1ccccc1C(=O)O` gave HCMV antiviral -21.5, Vaccinia Venus 14.7%, VACV mCherry inh -15.5%, MARV entry inh -8.5%[46.1 µM], LASV entry inh 11.1% and FMDV inh inconclusive.
Screening CCNC(=O)C1CCCN(Cc2ccc(OCc3ccccc3)cc2)CC1 (centres undefined) returned HCMV antiviral -64.0*, Vaccinia Venus 0.8%, VACV mCherry inh 0.9% and FMDV inh 5.6%.
For COc1ccc(-c2c(C)sc(NC(=O)c3ccnn3C)c2C#N)cc1 the results were HCMV antiviral -88.6*, Vaccinia Venus -20.7%, VACV mCherry inh inconclusive, MARV entry inh inconclusive, LASV entry inh -22.4% and FMDV inh inconclusive.
Screening Cn1c(N)c(C(=O)Nc2ccc(-c3ccccc3)cc2)sc1=S returned HCMV antiviral -75.8* and FMDV inh inconclusive.
Screening O=C(Nc1ccc(F)cc1)N(Cc1cccs1)Cc1cc2cc3c(cc2[nH]c1=O)OCO3 returned HCMV antiviral -60.9*, Vaccinia Venus inconclusive, VACV mCherry inh inconclusive, MARV entry inh inconclusive, LASV entry inh inconclusive and FMDV inh 17.8µM*.
Screening CCCC(C(=O)NC1CCCC1)N(Cc1ccc(F)cc1)C(=O)c1snc(C(N)=O)c1N (centres undefined) returned HCMV antiviral 42.1, Vaccinia Venus 2.8%, VACV mCherry inh inactive, MARV entry inh inconclusive, LASV entry inh inconclusive and FMDV inh -5.2%.
For COc1cc2cc(CN(CCc3ccccc3C)C(=S)NCCCN3CCOCC3)c(=O)[nH]c2cc1OC the results were HCMV antiviral -64.0* and FMDV inh -16.4%.
`c1ccc(-c2nc(-c3cccs3)c(NC3CCCCC3)o2)cc1` gave MARV entry inh -19.1%[14.2 µM].
O=C(Nc1ccccc1N1CCN(C(=O)c2ccccc2)CC1)c1ccc([N+](=O)[O-])o1 was read as HCMV antiviral inconclusive, Vaccinia Venus inconclusive, VACV mCherry inh 11.2µM*, MARV entry inh inconclusive, LASV entry inh -14.6%[46.1 µM] and FMDV inh 0.0%.
For COc1cccc(N2CCN(Cc3cc(=O)oc4cc(C)ccc34)CC2)c1 the results were HCMV antiviral 0.6, Vaccinia Venus -10.8%, VACV mCherry inh -4.4%, MARV entry inh 3.0%[46.1 µM], LASV entry inh -15.1%[46.1 µM] and FMDV inh -25.6%.
c1ccc(-c2cn3nc(-c4ccccc4)sc3n2)cc1 was read as Vaccinia Venus -15.4%, VACV mCherry inh -6.0%, MARV entry inh inconclusive, LASV entry inh inconclusive and FMDV inh 10µM*.
`CCCc1ccc(OCc2ccc(C(=O)O)o2)c(OC)c1` gave HCMV antiviral 32.6, Vaccinia Venus -7.5%, VACV mCherry inh -9.3%[1.46 µM], MARV entry inh inconclusive, LASV entry inh inconclusive and FMDV inh -66.3%.
`Fc1ccc(/C=N/n2c(C3CCCCC3)n[nH]c2=S)cc1` gave HCMV antiviral 24.0 and FMDV inh -26.2%.
Cc1ccc(-c2nc3cc(C)ccc3o2)cc1 was read as HCMV antiviral 44.3, Vaccinia Venus -1.7%, VACV mCherry inh -10.7%, MARV entry inh inconclusive, LASV entry inh 14.1µM* and FMDV inh 10µM*.
`c1cc2c3c(cccc3c1)NC1(CCC3(CC1)Nc1cccc4cccc(c14)N3)N2` gave HCMV antiviral inconclusive, Vaccinia Venus 10µM*, VACV mCherry inh inconclusive and FMDV inh inconclusive.
